Consider 23 compounds from PubChem BioAssay (NCATS).

SMILES strings stand for the structures. Inconclusive results are not listed. Entries that show only a call come without a potency. Calls of active or inactive are those of the source. The call rests on the fitted dose curve; in most records, active means well fitted inhibition curve with a large enough effect; inconclusive means small, poorly fitted or top-dose-only effect; inactive means flat fitted curve, though single readings scatter.

Chain of Calcium and integrin-binding protein 1 (Homo sapiens) (Q99828 whole entry, looked up): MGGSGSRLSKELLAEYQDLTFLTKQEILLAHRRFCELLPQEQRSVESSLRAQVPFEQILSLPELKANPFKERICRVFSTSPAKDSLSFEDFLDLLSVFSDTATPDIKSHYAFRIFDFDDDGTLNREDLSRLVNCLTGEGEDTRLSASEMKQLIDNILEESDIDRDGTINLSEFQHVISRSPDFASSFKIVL

This experiment concerns the target Calcium and integrin-binding protein 1 (Homo sapiens) (UniProt Q99828). Description: Primary qHTS for Identification of Calcium Integrin Binding Protein 1 (CIB1) Competitor (AID 1508620). Further: top concentration of the series differs between compounds. The conditions noted are these: CIB1-GST / FITC-alphaIIb peptide fluorescence polarization; series mostly up to 114 µM. The gist of the method:
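Fluorescence polarization competition: GST-tagged CIB1 (1 uM final) preincubated with compound 15 min at room temperature, then FITC-labelled alphaIIb peptide (100 nM final) added. After 15 min at room temperature, polarization read at Ex 480/Em 540.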
(In general: qHTS replaces the single test concentration by a dilution series.)
Regarding `Cc1ccc(OCCn2c(CCNC(=O)c3cccc(NC(=O)OC(C)(C)C)c3)nc3ccccc32)cc1`, the Potency result was “inactive”.

Take `Cc1nnc(-c2cnn(C)c2N)n1CCCc1ccccn1`: the Potency entry is “inactive”.

Consider `N#Cc1ccc(-c2ccc(NC(=O)c3cccs3)cn2)cc1`, for which the Potency result was “inactive”.

As for `O=C1CCCC2=C1C(c1[nH]ncc1Cl)NC(=NCc1ccco1)N2` (stereo not drawn), the Potency result is “inactive”.

As for `Cc1ccc2c(c1)/C(=C\c1cc(Cl)c(O)c(Cl)c1)C(=O)N2`, the Potency result was “inactive”.

`COc1cccc(C(=O)Nc2ccc(-c3nc4ccccc4[nH]3)cc2)c1`: the Potency result is “inactive”.

Take `Cc1cc2c(s1)c1cnn(Cc3ccc(C#N)cc3)c(=O)c1n2C`: the Potency result is “inactive”.

On to `O=C(O)c1ccc(-c2ccc3ncnc(NCC4CCCO4)c3c2)o1` (stereo not drawn), for which the Potency entry was “inactive”.

As to `COc1cc(-c2ccc3ncnc(NCc4ccc(C)o4)c3c2)cc(OC)c1OC`, the Potency result is “inactive”.

Take `O=C1c2ccccc2C(=O)N1c1cccc(O)c1`: the Potency entry is “inactive”.

For `C#CCOc1ccc(C(C)=O)cc1-c1nnc2n1N=C(c1ccc(OC)c(O[C@@H]3CCOC3)c1)CS2`, the Potency result is “inactive”.

In the case of `N#CC1=C(NC=NCc2ccccc2)Oc2ccc3ccccc3c2C1c1ccccc1` (stereo not drawn), the Potency entry was “inactive”.

Take `COc1ccc(C2Nc3ccccc3C(=O)N2Cc2ccco2)cc1COc1c(C)cc(NC(C)=O)cc1C` (stereo not drawn): the Potency result was “inactive”.

Turning to `C/C(=C\c1ccc2c(c1)OCCO2)C1Nc2cccc3cccc(c23)N1`, the Potency result is “inactive”.

As for `Cc1cc(C)n2ncc(C(=O)NCC(C)C)c2n1`, the Potency result is “inactive”.

As to `Cc1cc(NS(=O)(=O)c2ccc(NC(=O)C(C)(C)c3ccc(Cl)c(Cl)c3)cc2)no1`, the Potency result is “inactive”.

With `Cc1ccc(S(=O)(=O)Nc2cccc3cccnc23)cc1`, the Potency entry was “inactive”.

`COc1cc(F)c(S(=O)(=O)N2CCN(S(=O)(=O)c3cccc(NC(C)=O)c3)CC2)c(F)c1`: the Potency result is “inactive”.

In the case of `O=C(Cc1nnc(-c2cc3ccccc3[nH]2)o1)Nc1cc(C(F)(F)F)ccc1Cl`, the Potency entry was “inactive”.

Turning to `COc1ccc(C2c3c(N)nc(CCCc4ccccc4)nc3Oc3ccc4ccccc4c32)cc1OC` (stereo not drawn), the Potency result was “inactive”.

Take `COc1ccc(C2=Nn3c(nnc3-c3ccccc3OC)SC2)cc1OC`: the Potency entry is “inactive”.

For `O=S(=O)(c1ccc2c(c1)OCCCO2)N1CCN(S(=O)(=O)c2c(F)cccc2F)CC1`, the Potency entry was “inactive”.

On to `COc1ccc2c(c1)Oc1ncn(CCN3CCOCC3)c(=N)c1C2c1ccc(OC)c(OC)c1` (stereo not drawn), for which the Potency result is “inactive”.
